This is part of a sample that, as a whole, favours compounds with a hit. Of some 83,000 tested, about 20% had one in any assay.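 Treatment: one concentration, 48 hours, 96-well format. Scoring: percent growth, with anything below 10 considered active.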 A number with no mark means an inactive call. Calls of active or inactive are those of the source.
Key:
Test in all cases: NCI-60 one-dose screen, 48 h (100 = growth as untreated, 0 = no growth, -100 = all killed)
Details in all cases: 10 µM unless noted
SK-MEL-2 melanoma = system: SK-MEL-2 melanoma
EKVX NSCLC = system: EKVX NSCLC
SN12C renal = system: SN12C renal
UO-31 renal = system: UO-31 renal
ACHN renal = system: ACHN renal
A498 renal = system: A498 renal
CCRF-CEM leukemia = system: CCRF-CEM leukemia
MOLT-4 leukemia = system: MOLT-4 leukemia
SR leukemia = system: SR leukemia
RPMI-8226 leukemia = system: RPMI-8226 leukemia
OVCAR-8 ovarian = system: OVCAR-8 ovarian
OVCAR-5 ovarian = system: OVCAR-5 ovarian
OVCAR-4 ovarian = system: OVCAR-4 ovarian
SK-OV-3 ovarian = system: SK-OV-3 ovarian
IGROV1 ovarian = system: IGROV1 ovarian
OVCAR-3 ovarian = system: OVCAR-3 ovarian
HS 578T breast = system: HS 578T breast
NCI/ADR-RES ovarian = system: NCI/ADR-RES ovarian
CAKI-1 renal = system: CAKI-1 renal
TK-10 renal = system: TK-10 renal

SMILES | growth (SK-MEL-2 melanoma) | growth (EKVX NSCLC) | growth (SN12C renal) | growth (UO-31 renal) | growth (ACHN renal) | growth (A498 renal) | growth (CCRF-CEM leukemia) | growth (MOLT-4 leukemia) | growth (SR leukemia) | growth (RPMI-8226 leukemia) | growth (OVCAR-8 ovarian) | growth (OVCAR-5 ovarian) | growth (OVCAR-4 ovarian) | growth (SK-OV-3 ovarian) | growth (IGROV1 ovarian) | growth (OVCAR-3 ovarian) | growth (HS 578T breast) | growth (NCI/ADR-RES ovarian) | growth (CAKI-1 renal) | growth (TK-10 renal) [%]
COc1ccc(-c2cc(-c3nnc(SCC(=O)Nc4ccc(C(C)=O)cc4)n3-c3ccccc3)c3ccccc3n2)cc1OC | 97.9% | 97.7% | 110% | 85.3% | 108% | 114% | 104% | 107% | 121% | 105% | 104% | 106% | 106% | 81.6% | 105% | 96.8% | 108% | 104% |  | 
O[N+]1=CC=CCC1=S.On1ccccc1=S.[Zn] | -67.8% (active) | -84.4% (active) | -82.4% (active) | -97.9% (active) |  | -83.4% (active) | -34.5% (active) | -36.1% (active) | -4.29% (active) | -32.6% (active) | -50.4% (active) | -83.1% (active) | -95.6% (active) | -96.6% (active) | -81.2% (active) | -97.4% (active) | 7.55% (active) | -46.8% (active) | -85.6% (active) | 
COc1ccc2nc(N/N=C(\C)c3ccccn3)cc(C)c2c1 | -22.8% (active) | -84.4% (active) | 11.8% |  | -13.8% (active) | -64.5% (active) | -37.4% (active) | -49.9% (active) | -40.9% (active) | -25.1% (active) | 0.111% (active) | 20% | 14.8% | 15.8% | -44.1% (active) | -78.5% (active) | 6.09% (active) | 12.4% | -3.71% (active) | 18.4
COc1ccc2nc(-c3ccc(Cl)cc3)cc(-c3nnc(SCC(=O)Nc4ccc(C(C)=O)cc4)n3-c3ccccc3)c2c1 | 91.5% | 101% | 114% | 84.4% |  | 100% | 108% | 83% | 83.7% | 104% | 102% | 96.4% | 93.7% | 93.9% | 107% | 96.8% | 99.5% | 95.2% |  | 
Cc1n(Cc2ccc3ccccc3c2)c2ccccc2[n+]1Cc1ccc2ccccc2c1 | -74.6% (active) | 9.57% (active) | -44.2% (active) | 30.7% | 25.3% | -11.5% (active) | -45.1% (active) | -54.7% (active) | -35.5% (active) | -57.7% (active) | -31.1% (active) | -46.4% (active) | -7.76% (active) | -18.4% (active) | -61.8% (active) | -78.1% (active) | -0.489% (active) | 82.4% |  | 
CCSc1nc(-c2ccco2)n2nc(-c3ccco3)cc2n1 | 129% | 76.1% | 95.8% | 72.4% |  | 91.7% | 86.7% | 118% | 93% | 52.8% | 97.1% | 110% | 65.9% | 101% | 82.9% | 105% | 96.2% | 95.3% | 84.3% | 
C[C@H](C(=O)N[C@@H](Cc1ccc(-c2ccccc2)cc1)C(=O)NC1CC(C)(C)N(C)C(C)(C)C1)c1ccc(-c2ccccc2)c(F)c1 | -70.9% (active) | -47.8% (active) | -59.2% (active) | -80.9% (active) | -87.8% (active) | -18.2% (active) | -45.9% (active) | -60.9% (active) | -40.5% (active) | -41.6% (active) | -46.5% (active) | -70.2% (active) | -50.7% (active) | -33.3% (active) | -26.4% (active) | -82.9% (active) | -35.1% (active) | -5.29% (active) |  | 
CCOC(=O)/C=C1/SC(=Nc2ccc(C#N)cc2)N(Cc2ccco2)C1=O | 78.5% | 74% | 52.5% | 31.6% | -78.6% (active) | 87% | 0.581% (active) | -6.94% (active) | 0.973% (active) | -33.8% (active) | 54.2% | 37.4% | 51.2% | 91.7% | 26.3% | 17.9% | 65.4% | 40.9% |  | 
COc1cnc2c(c1)C(=O)c1c-2n(CCCNC(C)C)c(=O)c2cc(F)ccc12 | -5.42% (active) | -20.8% (active) | -4.41% (active) | -89.9% (active) | -69.4% (active) | -89% (active) | -1.1% (active) |  | -13.4% (active) | -28.1% (active) | -14.2% (active) | -26.5% (active) | -0.201% (active) | -33.3% (active) | -5.18% (active) | -30.2% (active) | 16% | -16.1% (active) |  | 

Reference: PubChem BioAssay (NCI)
